Experimental data reported in PubChem BioAssay (NCATS).
Several values for one entry are separate records, joined by “and”; a condition that tells them apart may be missing. Identical values can stand only once. Results filed as inconclusive are left out. Activity calls are given as the source filed them. Unless noted, the call rests on the fitted dose curve; in most records, active means well fitted curve in the direction sought with a large enough effect; inconclusive means small, poorly fitted or top-dose-only effect, or another doubt; inactive means no such curve, though single readings can be large; an effect the other way counts as inactive or inconclusive.

What was measured:
[1] = biological target: Cytochrome P450 2C9 (Homo sapiens) (UniProt P11712); assay: qHTS Assay for Inhibitors and Substrates of Cytochrome P450 2C9 (AID 883); further: potency means the concentration at half of the fitted maximal effect; nearly all actives have a fitted effect of over 60% in size
Sequence of Cytochrome P450 2C9 (Homo sapiens) (P11712 whole entry, looked up): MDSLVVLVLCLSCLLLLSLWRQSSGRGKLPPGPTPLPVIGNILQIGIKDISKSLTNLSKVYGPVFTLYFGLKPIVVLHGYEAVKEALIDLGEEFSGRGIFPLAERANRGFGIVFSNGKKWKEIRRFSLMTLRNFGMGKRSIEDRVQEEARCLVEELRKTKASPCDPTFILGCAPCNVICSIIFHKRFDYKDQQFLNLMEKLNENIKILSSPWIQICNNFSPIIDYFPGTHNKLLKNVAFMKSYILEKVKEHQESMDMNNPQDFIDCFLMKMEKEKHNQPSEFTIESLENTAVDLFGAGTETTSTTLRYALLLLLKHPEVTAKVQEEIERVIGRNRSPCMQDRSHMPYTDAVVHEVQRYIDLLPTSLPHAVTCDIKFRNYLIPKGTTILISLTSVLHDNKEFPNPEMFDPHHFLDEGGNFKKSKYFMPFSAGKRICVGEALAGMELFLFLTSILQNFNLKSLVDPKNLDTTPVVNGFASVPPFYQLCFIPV
Outline: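 Human CYP2C9 (10nM) hydroxylated Luciferin-H (100uM, at its KM) to luciferin in 25mM KPO4. Compound was preincubated 10 min at 37C, then NADPH regeneration started a 60 min reaction at 37C. Luminescence was read after detection reagent, normalized to 57uM sulphaphenazole.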

[2] = biological target: Cytochrome P450 3A4 (Homo sapiens) (UniProt P08684); assay: qHTS Assay for Inhibitors and Substrates of Cytochrome P450 3A4 (AID 884); further: potency means the concentration at half of the fitted maximal effect; nearly all actives have a fitted effect of over 50% in size
Sequence of Cytochrome P450 3A4 (Homo sapiens) (P08684 whole entry, looked up): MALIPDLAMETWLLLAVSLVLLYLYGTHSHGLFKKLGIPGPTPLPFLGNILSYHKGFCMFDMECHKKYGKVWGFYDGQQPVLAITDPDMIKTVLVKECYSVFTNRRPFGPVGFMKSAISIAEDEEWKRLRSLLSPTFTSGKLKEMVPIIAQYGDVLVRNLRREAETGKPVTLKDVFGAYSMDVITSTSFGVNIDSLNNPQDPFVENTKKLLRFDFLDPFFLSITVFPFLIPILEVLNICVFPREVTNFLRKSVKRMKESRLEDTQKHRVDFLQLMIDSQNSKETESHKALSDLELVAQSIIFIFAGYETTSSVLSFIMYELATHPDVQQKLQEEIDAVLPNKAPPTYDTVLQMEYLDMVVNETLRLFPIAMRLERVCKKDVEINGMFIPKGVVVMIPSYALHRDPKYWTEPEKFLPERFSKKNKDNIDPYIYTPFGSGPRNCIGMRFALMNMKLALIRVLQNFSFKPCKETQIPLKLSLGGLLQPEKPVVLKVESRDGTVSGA
Outline: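 20 nM human CYP3A4 with 25 uM Luciferin-PPXE (at KM) in 200 mM KPO4, preincubated 10 min with compound; NADPH regeneration started a 60 min RT reaction. Luciferin detected by luminescence, normalized to 57 uM ketoconazole as full inhibition.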

[3] = biological target: Cytochrome P450 3A4 (Homo sapiens) (UniProt P08684); assay: qHTS Assay for Activators of Cytochrome P450 3A4 (AID 885); further: nearly all actives have a fitted effect of over 65% in size
Outline: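 Quantitative HTS format: compounds preincubated with 20nM human CYP3A4 and Luciferin-PPXE substrate at KM, reaction started by NADPH regeneration, stopped after 60 min, luciferase luminescence read 20 min later.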

[4] = biological target: Cytochrome P450 2D6 (Homo sapiens) (UniProt P10635); assay: qHTS Assay for Inhibitors and Substrates of Cytochrome P450 2D6 (AID 891); further: potency means the concentration at half of the fitted maximal effect; nearly all actives have a fitted effect of over 60% in size
Outline: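 Human CYP2D6 (5 nM) with 30 uM Luciferin-ME EGE (at Km) in 100 mM KPO4, compound preincubated 10 min, then NADPH regeneration system for 60 min at room temperature. Luciferin read by luminescence; normalized to 1.43 uM quinidine.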

[5] = biological target: Cytochrome P450 2C19 (Homo sapiens) (UniProt P33261); assay: qHTS Assay for Inhibitors and Substrates of Cytochrome P450 2C19 (AID 899); further: potency means the concentration at half of the fitted maximal effect; nearly all actives have a fitted effect of over 60% in size
Sequence of Cytochrome P450 2C19 (Homo sapiens) (P33261 whole entry, looked up): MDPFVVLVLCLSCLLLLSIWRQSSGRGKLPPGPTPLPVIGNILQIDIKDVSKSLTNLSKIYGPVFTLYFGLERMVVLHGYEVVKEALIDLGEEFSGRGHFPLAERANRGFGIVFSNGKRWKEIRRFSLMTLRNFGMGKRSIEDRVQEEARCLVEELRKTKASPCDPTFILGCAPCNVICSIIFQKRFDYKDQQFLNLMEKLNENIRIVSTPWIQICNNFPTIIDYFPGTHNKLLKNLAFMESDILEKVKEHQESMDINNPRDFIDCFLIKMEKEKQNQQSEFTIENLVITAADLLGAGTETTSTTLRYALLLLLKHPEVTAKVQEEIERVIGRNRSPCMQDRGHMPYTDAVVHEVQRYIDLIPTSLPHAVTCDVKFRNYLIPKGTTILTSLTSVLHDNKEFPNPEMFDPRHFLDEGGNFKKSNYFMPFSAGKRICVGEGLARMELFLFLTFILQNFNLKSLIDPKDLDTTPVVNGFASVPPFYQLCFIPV
Outline: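 Human CYP2C19 (5nM) with Luciferin-H EGE at 10uM (its KM) in 50mM KPO4 was preincubated with compound for 10 min at 37C. NADPH regeneration started a 60 min 37C reaction. Luciferin was read by luminescence, normalized to 57uM ketoconazole.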

[6] = qHTS Assay for Identification of Small Molecule Antagonists for Thrombopoietin (TPO) Signaling Pathway (AID 918); conditions: TPO-dependent cell signaling reporter, antagonist mode; further: potency means the concentration at half of the fitted maximal effect; nearly all actives have a fitted effect of over 60% in size
Outline: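 Murine Ba/F3 cells stably expressing human TPO receptor and a Glycoprotein IIb promoter–luciferase reporter were IL-3-starved overnight, treated with compounds plus TPO (26 pM final, its EC50) for 24 hrs at 37 C, then read by luminescence.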

[7] = biological target: Alpha-galactosidase (Coffea arabica) (UniProt Q42656); assay: Counterscreen for Glucocerebrosidase Inhibitors: qHTS Assay for Coffee Bean alpha-Galactosidase at pH 4.5 (AID 957)
Sequence of Alpha-galactosidase (Coffea arabica) (Q42656 whole entry, looked up): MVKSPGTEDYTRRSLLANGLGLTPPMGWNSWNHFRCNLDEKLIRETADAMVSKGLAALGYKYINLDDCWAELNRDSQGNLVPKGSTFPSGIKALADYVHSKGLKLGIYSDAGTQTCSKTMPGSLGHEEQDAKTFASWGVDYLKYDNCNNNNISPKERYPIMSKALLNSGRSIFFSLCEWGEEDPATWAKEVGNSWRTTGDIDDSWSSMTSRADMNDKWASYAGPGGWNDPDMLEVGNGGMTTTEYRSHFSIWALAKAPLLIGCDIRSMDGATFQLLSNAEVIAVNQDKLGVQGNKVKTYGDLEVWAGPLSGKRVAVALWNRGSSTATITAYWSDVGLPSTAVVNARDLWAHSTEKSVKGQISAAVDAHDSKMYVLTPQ
Outline: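 Green coffee bean enzyme (2 nM final) was incubated with compounds (0.7 nM to 77 uM) and 4-methylumbelliferyl alpha-D-galactopyranoside (80 uM final) in 50 mM citric acid, 0.005% Tween-20, pH 4.5, 20 min at room temperature; AC50 from Hill fits.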

[8] = biological target: Alpha-galactosidase (Coffea arabica) (UniProt Q42656); assay: Counterscreen for Glucocerebrosidase Inhibitors: qHTS Assay for Coffee Bean alpha-Galactosidase at pH 5.9 (AID 998)
Outline: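 Green coffee bean enzyme (2 nM final) was incubated with compounds (0.7 nM–77 uM) and 4-methylumbelliferyl alpha-D-galactopyranoside (80 uM) in citrate buffer pH 5.9, 20 min at room temperature. High-pH stop; fluorescence 365/440 nm; AC50 from Hill fits.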

[9] = biological target: DNA repair nuclease/redox regulator APEX1 (Homo sapiens) (UniProt P27695); assay: qHTS Validation Assay for Inhibitors of the Human Apurinic/apyrimidinic Endonuclease 1 (APE1) (AID 1705; further: potency means the concentration at half of the fitted maximal effect)
Outline: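 Endonuclease activity of human APE1 is followed as dequenching when the enzyme incises a tetrahydrofuran abasic site in a short duplex labelled 5'-TAMRA/3'-BHQ-2 (50 nM final), after 15 min enzyme–compound preincubation at room temperature.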

[10] = Counterscreen for APE1 Inhibitors: Fluorescent Dye Displacement Validation Assay (AID 1707); further: potency means the concentration at half of the fitted maximal effect
Outline: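 ThO 250 nM + dsDNA 50 nM (THF abasic site, 5'-TAMRA), Tris-HCl pH7.5/50mM NaCl/2 mM MgCl2/0.01% Tween-20; compounds pin-transferred; ex 480/em 540 nm endpoint. Neutral = no compound; no-DNA ThO wells = negative control.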

[11] = qHTS for differential inhibitors of proliferation of Plasmodium falciparum line 7G8 (AID 1815);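 further: potency means the concentration at half of the fitted maximal effect; parasite growth measured after three days of incubation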
[12] = qHTS for differential inhibitors of proliferation of Plasmodium falciparum line W2 (AID 1883); conditions: Potency: Plasmodium falciparum W2 proliferation inhibition;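 further: potency means the concentration at half of the fitted maximal effect; parasites grown with compound for 72 h before lysis and staining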
[13] = Validation screen for inhibitors of Lassa infection (AID 463096; calls by dose curve)
[14] = biological target: DNA polymerase III PolC-type (Bacillus subtilis (strain 168)) (UniProt P13267); assay: qHTS Validation Assay for the Inhibitors of DNA Replication in Gram-Positive Bacteria (AID 485295); further: potency means the concentration at half of the fitted maximal effect
Sequence of DNA polymerase III PolC-type (Bacillus subtilis (strain 168)) (P13267 whole entry, looked up): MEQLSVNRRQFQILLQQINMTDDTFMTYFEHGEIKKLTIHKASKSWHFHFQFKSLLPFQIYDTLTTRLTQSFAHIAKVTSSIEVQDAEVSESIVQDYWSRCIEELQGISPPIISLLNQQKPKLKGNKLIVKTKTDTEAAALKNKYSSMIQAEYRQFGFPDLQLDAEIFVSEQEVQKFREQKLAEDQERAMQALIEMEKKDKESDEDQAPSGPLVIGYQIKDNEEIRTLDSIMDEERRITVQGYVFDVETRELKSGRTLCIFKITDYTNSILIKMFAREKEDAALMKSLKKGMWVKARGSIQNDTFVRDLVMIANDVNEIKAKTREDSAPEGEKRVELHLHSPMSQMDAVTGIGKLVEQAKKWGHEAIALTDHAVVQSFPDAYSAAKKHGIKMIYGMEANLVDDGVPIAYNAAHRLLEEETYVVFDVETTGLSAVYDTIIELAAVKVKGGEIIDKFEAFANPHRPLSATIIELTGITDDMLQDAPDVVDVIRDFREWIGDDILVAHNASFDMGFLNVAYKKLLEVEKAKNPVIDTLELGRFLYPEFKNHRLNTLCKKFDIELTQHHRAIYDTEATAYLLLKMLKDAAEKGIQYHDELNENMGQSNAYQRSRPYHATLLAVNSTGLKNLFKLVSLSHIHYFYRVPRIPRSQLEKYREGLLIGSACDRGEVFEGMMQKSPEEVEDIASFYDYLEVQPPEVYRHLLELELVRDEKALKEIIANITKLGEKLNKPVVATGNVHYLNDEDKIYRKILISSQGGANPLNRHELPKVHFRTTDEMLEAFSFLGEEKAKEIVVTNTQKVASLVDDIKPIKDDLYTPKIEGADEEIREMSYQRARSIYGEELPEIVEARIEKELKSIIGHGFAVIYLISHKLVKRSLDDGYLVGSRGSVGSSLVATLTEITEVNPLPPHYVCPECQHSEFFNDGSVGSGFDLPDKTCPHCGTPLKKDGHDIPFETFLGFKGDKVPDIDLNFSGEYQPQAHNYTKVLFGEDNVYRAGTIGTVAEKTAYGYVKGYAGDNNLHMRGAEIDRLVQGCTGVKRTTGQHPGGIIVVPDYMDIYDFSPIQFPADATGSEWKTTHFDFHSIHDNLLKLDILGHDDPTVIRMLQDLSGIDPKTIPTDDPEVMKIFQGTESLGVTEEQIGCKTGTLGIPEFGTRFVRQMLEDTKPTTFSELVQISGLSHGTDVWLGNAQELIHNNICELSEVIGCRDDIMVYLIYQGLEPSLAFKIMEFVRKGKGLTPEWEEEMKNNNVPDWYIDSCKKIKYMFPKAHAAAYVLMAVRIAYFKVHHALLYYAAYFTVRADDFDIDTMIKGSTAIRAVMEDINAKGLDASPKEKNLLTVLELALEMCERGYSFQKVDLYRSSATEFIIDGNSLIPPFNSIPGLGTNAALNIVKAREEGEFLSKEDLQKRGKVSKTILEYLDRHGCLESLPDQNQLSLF
Outline: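 Primed replication of single-stranded M13Gori by a four-protein B. subtilis holoenzyme is measured at room temperature. Double-stranded product is quantified by PicoGreen fluorescence after an EDTA stop; inhibition is scaled between DMSO and EDTA controls.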

[15] = biological target: M-phase phosphoprotein 8 (Homo sapiens) (UniProt Q99549); assay: qHTS Validation Assay for Inhibitors for MPP8 Chromodomain Interactions with Methylated Histone Tails (AID 488949); further: potency means the concentration at half of the fitted maximal effect; nearly all actives have a fitted effect of over 55% in size
Outline: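 Disruption of the preformed MPP8–trimethyl-H3K9 peptide complex (both 50 nM, 30 min, RT) is measured after 30 min compound exposure, using AlphaScreen proximity beads; aurintricarboxylic acid titration serves as plate control.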

[16] = biological target: Chromobox protein homolog 1 (Homo sapiens) (UniProt P83916); assay: qHTS Validation Assay for Inhibitors of HP1-beta Chromodomain Interactions with Methylated Histone Tails (AID 488953); further: potency means the concentration at half of the fitted maximal effect; nearly all actives have a fitted effect of over 50% in size
Sequence of Chromobox protein homolog 1 (Homo sapiens) (P83916 whole entry, looked up): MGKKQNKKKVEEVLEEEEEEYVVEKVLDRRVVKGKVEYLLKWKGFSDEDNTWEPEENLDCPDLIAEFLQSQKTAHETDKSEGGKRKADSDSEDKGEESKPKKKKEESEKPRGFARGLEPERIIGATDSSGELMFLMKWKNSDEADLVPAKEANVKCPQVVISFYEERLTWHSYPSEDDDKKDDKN
Outline: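 HP1-beta (50 nM) was preincubated 30 min at room temperature with biotinylated H3(1-18)K9me3 peptide (50 nM) in PBS pH 7.4, 0.01% Tween-20, then with compounds 30 min. AlphaScreen signal was read after streptavidin donor/nickel chelate acceptor beads (10 ug/mL final).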

[17] = Inducers of the Endoplasmic Reticulum Stress Response (ERSR) in human glioma: Validation (AID 504836)
Outline: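 Stably transfected U87-MG human glioma cells carrying a GRP78-based luminescent sensor were seeded at 1000 cells/well, pin-dosed with compounds and incubated 16 h. Luciferase reagent was then added, and end-point luminescence was read after 10 min at room temperature.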

[18] = qHTS assay for small molecule agonists of retinoid X receptor alpha signaling (AID 588544; calls by dose curve); conditions: HEK293T RXRa-UAS-bla, beta-lactamase reporter, 18 h; 530 nm emission
[19] = biological target: Retinoic acid receptor RXR-alpha (Homo sapiens) (UniProt P19793); assay: as above
Sequence of Retinoic acid receptor RXR-alpha (Homo sapiens) (P19793 whole entry, looked up): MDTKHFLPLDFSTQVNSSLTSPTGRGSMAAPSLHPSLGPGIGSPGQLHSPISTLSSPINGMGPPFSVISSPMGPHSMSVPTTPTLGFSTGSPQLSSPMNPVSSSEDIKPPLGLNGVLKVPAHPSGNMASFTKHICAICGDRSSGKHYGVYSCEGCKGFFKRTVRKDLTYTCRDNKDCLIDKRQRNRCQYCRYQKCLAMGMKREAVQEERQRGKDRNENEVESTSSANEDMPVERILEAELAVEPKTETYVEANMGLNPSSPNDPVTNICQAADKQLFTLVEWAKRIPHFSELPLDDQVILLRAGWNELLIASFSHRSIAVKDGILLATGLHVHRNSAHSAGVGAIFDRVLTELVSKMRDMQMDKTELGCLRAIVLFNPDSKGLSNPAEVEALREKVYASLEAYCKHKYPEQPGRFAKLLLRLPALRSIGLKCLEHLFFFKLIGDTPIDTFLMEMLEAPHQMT

[20] = biological target: Voltage-gated inwardly rectifying potassium channel KCNH2 (Homo sapiens) (UniProt Q12809); assay: qHTS Assay for Small Molecule Inhibitors of the Human hERG Channel Activity (AID 588834);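 further: top concentration of the series differs between compounds; lower thallium flux fluorescence means stronger hERG block; nearly all actives have a fitted effect of over 50% in size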
Outline: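 Measured: FluxOR fluorescence after thallium stimulation in U2OS cells transduced with hERG by baculovirus. Compounds pre-incubated around 10 min; medium Opti-MEM with 2% FCS. AC50 from Hill equation.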

[21] = qHTS assay for small molecule activators of the p53 signaling pathway (AID 651743; active means well fitted activation curve with a large enough effect in the signal ratio, not every such curve was filed as active; the % refers to the signal ratio; further: potency means the concentration at half of the fitted maximal effect); conditions: HCT-116 p53RE-bla, beta-lactamase FRET ratio, 16 h; activation: stronger effect = higher value
Outline: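 p53RE-bla HCT-116 cells with a stably integrated beta-lactamase reporter under p53 response elements were plated, rested 5 hours at 37 C/5% CO2, then exposed to compounds in DMSO for 16 hours at 37 C. LiveBLAzer B/G FRET substrate was read after 2 hours at room temperature.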

[22] = qHTS assay for small molecule disruptors of the mitochondrial membrane potential - 1 hr assay (AID 651754; calls by dose curve; further: potency means the concentration at half of the fitted maximal effect; nearly all actives have a fitted effect of over 35% in size)
Outline: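 HepG2 cells, attached overnight at 37C, were exposed to compound or DMSO vehicle for 1 hr at 37C, 5% CO2, then stained with Mito-MPS dye for 30 min. Red aggregate versus green monomer fluorescence reports membrane potential.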

[23] = qHTS assay for small molecule disruptors of the mitochondrial membrane potential - 5 hr assay (AID 651755; calls by dose curve; further: potency means the concentration at half of the fitted maximal effect; nearly all actives have a fitted effect of over 40% in size)
Outline: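 HepG2 cells, attached overnight at 37C, were exposed to compound or DMSO for 5 hr at 37C, 5% CO2. Mito-MPS dye was then added for 30 min, and fluorescence read at 490/535 nm (monomers) and 540/590 nm (aggregates).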

[24] = qHTS assay to identify small molecules that stimulate interleukin-8 (IL-8) secretion (AID 651758; active means well fitted activation curve with a large enough effect in the signal ratio; the % refers to the signal ratio; further: potency means the concentration at half of the fitted maximal effect)
Outline: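 THP-1, 2000 cells/well; cpd 16 h, 37 C; add cryptate + XL665 anti-IL-8 Abs; RT 1-3 h; TR-FRET read.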

[25] = qHTS assay for environmental chemicals that activate the Aryl hydrocarbon Receptor (AhR) signaling pathway (AID 651777); conditions: 1A2-DRE human hepatoma cells, luciferase, 24 h; activation: stronger effect = higher value; further: potency means the concentration at half of the fitted maximal effect; nearly all actives have a fitted effect of over 15% in size
Outline: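 AhR activation is scored as a rise in luciferase from a stable DRE–CYP1A2 promoter construct in human hepatoma cells. Treatment lasts 24 hr at 37 C; detection uses One-Glo after 30 min at room temperature.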

[26] = biological target: Nuclear receptor ROR-gamma (Homo sapiens) (UniProt P51449); assay: qHTS assay for small molecule antagonists of the retinoid-related orphan receptor gamma (ROR-gamma) signaling pathway (AID 651802)
Sequence of Nuclear receptor ROR-gamma (Homo sapiens) (P51449 whole entry, looked up): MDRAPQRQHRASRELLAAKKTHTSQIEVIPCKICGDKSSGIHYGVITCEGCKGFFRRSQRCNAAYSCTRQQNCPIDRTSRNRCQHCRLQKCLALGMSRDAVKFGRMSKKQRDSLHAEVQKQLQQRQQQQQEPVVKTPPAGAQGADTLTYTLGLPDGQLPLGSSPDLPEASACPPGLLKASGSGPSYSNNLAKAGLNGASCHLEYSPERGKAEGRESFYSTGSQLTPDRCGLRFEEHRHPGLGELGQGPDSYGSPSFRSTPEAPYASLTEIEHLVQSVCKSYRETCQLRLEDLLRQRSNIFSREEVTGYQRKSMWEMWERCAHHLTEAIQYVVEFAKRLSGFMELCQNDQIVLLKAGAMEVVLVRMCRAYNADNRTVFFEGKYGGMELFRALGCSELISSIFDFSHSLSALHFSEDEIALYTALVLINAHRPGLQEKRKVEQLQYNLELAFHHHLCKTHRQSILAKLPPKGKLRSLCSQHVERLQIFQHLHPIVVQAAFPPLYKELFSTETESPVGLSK
Outline: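 CHO cells carrying TET-inducible ROR-gamma and an ROR response element–luciferase reporter were exposed to compound, then induced with doxycycline. After 16hr at 37C, luminescence was read; lower signal indicates antagonism.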

[27] = biological target: Arylsulfatase A (Homo sapiens) (UniProt P15289); assay: qHTS screen for enhancers of Arylsulfatase A (ASA1): LOPAC Validation Assay (AID 720538)
Outline: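 First, ASA-I179S fibroblasts from an MLD patient adhered for 6 hrs. Next, compounds were added for 48h. Then pNCS substrate (0.5mM final) with lysis buffer reacted 14h at room temperature before NaOH stop and fluorescence measurement.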

[28] = qHTS profiling of the MIPE4 collection as inhibitors of Plasmodium falciparum (3D7) proliferation (AID 743344; call rule not given here); conditions: P. falciparum 3D7 in erythrocytes, SYBR Green DNA fluorescence, 72 h; at 28.5 µM (top of the series) unless noted
Outline: (§1)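 Erythrocytes infected with P. falciparum (0.3% parasitemia, 2.5% hematocrit) incubated with compounds 72 h at 37 C, 5% CO2. Lysis with saponin/Triton buffer containing SYBR Green I, overnight at room temperature in the dark; DNA fluorescence (485/535 nm) normalised to 0.29 uM artemisinin and DMSO.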

[29] = qHTS profiling of the MIPE4 collection as inhibitors of Plasmodium falciparum (DD2) proliferation (AID 743345; call rule not given here); conditions: P. falciparum Dd2 in erythrocytes, SYBR Green DNA, 72 h; at 28.5 µM (top of the series) unless noted
Outline: as §1

[30] = qHTS profiling of the MIPE4 collection as inhibitors of Plasmodium falciparum (DD2) proliferation (Rep 2) (AID 743346; call rule not given here); conditions: P. falciparum Dd2 in erythrocytes, SYBR Green DNA, 72 h; at 28.5 µM (top of the series) unless noted
Outline: as §1

[31] = qHTS for Inhibitors of the Functional Ribonucleoprotein Complex (vRNP) of Lassa (LASV) Arenavirus: LASV Primary Screen - GLuc reporter signal (AID 1347082; calls by dose curve; tested in HEK293 reporter line; further: nearly all actives have a fitted effect of over 60% in size)
[32] = qHTS for Inhibitors of the Functional Ribonucleoprotein Complex (vRNP) of Lassa (LASV) Arenavirus: Viability assay - alamar blue signal for LASV Primary Screen (AID 1347083; calls by dose curve; tested in HEK293 reporter line; further: nearly all actives have a fitted effect of over 80% in size)
[33] = qHTS for Inhibitors of the Functional Ribonucleoprotein Complex (vRNP) of Lymphocytic Choriomeningitis Arenaviruses (LCMV): Viability assay - alamar blue signal for LCMV Primary Screen (AID 1347085; calls by dose curve; tested in HEK293 reporter line; further: nearly all actives have a fitted effect of over 80% in size)
[34] = biological target: Nucleoprotein (Lymphocytic choriomeningitis virus (strain Armstrong)) (UniProt P09992); assay: qHTS for Inhibitors of the Functional Ribonucleoprotein Complex (vRNP) of Lymphocytic Choriomeningitis Arenaviruses (LCMV): LCMV Primary Screen - GLuc reporter signal (AID 1347086; calls by dose curve; further: nearly all actives have a fitted effect of over 70% in size)
Sequence of Nucleoprotein (Lymphocytic choriomeningitis virus (strain Armstrong)) (P09992 whole entry, looked up): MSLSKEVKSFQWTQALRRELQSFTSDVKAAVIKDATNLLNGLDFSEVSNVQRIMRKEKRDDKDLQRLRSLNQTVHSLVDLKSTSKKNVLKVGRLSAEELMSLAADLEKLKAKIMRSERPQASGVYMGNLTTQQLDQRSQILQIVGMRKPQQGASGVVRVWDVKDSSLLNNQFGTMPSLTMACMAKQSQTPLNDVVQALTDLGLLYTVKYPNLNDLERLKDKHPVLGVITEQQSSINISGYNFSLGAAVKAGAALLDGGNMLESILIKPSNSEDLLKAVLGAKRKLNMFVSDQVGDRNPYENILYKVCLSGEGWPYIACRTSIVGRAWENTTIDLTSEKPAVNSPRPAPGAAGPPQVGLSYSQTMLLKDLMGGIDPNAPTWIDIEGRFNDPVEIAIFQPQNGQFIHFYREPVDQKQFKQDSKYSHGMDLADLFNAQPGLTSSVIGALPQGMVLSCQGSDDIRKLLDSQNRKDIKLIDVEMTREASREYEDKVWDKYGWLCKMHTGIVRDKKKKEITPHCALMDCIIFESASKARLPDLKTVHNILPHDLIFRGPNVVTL

[35] = Cytotoxicity counterscreen for inhibitors of SARS-CoV-2 cell entry (AID 1645845; calls by dose curve; further: nearly all actives have a fitted effect of over 50% in size)
Outline: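 Expi293F/hACE2 cells seeded overnight; cpd pin-transferred in DMSO, 1 h preincubation, + media, 48 h 37 C 5% CO2; ATPLite 1step luminescence; normalized to cells and no cells.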

[36] = Primary qHTS to identify inhibitors of SARS-CoV-2 cell entry (AID 1645846; calls by dose curve; further: nearly all actives have a fitted effect of over 45% in size); conditions: activity change, negative = inhibition: at 57.1 µM (top of the series) unless noted
Outline: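 Data are normalized to wells receiving SARS-CoV-2-S pseudoparticles and those given bald particles. Entry signal was luciferase luminescence in stable hACE2 Expi293F cells, 48 hr post-infection, after 1 hr compound pretreatment.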

CRL-7250 = normal cell line; assay: qHTS assay to identify novel small-molecules to repurpose for Merkel cell carcinoma treatment (AID 1296009); conditions: MCC and control cell lines, CellTiter-Glo viability, 72 h; series mostly up to 92 µM; further: nearly all actives have a fitted effect of over 60% in size
Outline: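 Cells exposed to NPC (8-point) and MIPE (11-point) compound dilutions for 72 hr at 37 degree celsius; viability read by CellTiter-Glo luminescence, normalized to no-cell and DMSO in-plate controls.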

Cc1cc(O)c2c(c1)C(=O)c1cc(O)cc(O)c1C2=O
76.8%: parasite growth, % of DMSO control [28]
21.4%: max response [18]
3.76%: activity change, negative = inhibition [36]
inactive: Potency [3] | outcome [7] | outcome [8] | Potency [13] | outcome [17] | outcome [19] | Potency [20] | Potency [27] | Potency [31] | Potency [32] | Potency [33] | Potency [34] | Potency [35] | Potency (CRL-7250)
66.9%: parasite growth, % of control (lower = inhibition) [30]
90.9%: parasite growth remaining, % of DMSO control (lower = more inhibition) [29]
active: Potency [1] 7.94 µM | Potency [2] 10 µM | Potency [4] 12.6 µM | Potency [5] 7.94 µM | Potency [6] 12.6 µM | Potency [9] 35.5 µM | Potency [10] 28.2 µM | Potency [11] 11.2 µM | Potency [12] 14.1 µM | Potency [14] 23.8 µM | Potency [15] 10.6 µM | Potency [16] 22.4 µM | Potency [21] 15.8 µM and 22.4 µM | Potency [22] 2.98 µM | Potency [23] 3.76 µM | Potency [24] 66.8 µM | Potency [25] 44.7 µM | Potency [26] 42.2 µM
